Experimental findings from PubChem BioAssay are described below.

The structures appear in SMILES notation. Calls of active or inactive are those of the source.

Test [1] has as its system PRMT1 (protein arginine N-methyltransferase 1). The experiment in a line: PRMT1 binders on small-molecule microarrays, primary screen, biochemical, small-molecule microarray, 635 nm fluorescence (AID 1088).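 Also: binding of Prmt1 protein to compounds spotted on small-molecule microarray slides.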 Conditions: small-molecule microarray binding, higher = more signal.
Test [2] can be described thus: yeast growth modulation, basal conditions, primary screen, YJM789 clinical isolate, OD600, 24 h (AID 1089).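 Also: growth of clinical yeast isolate S. cerevisiae YJM 789 seeded 1000 cells per well; test concentration not given here.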 The note with it: S. cerevisiae YJM789 growth, higher = more signal, called active from +8 up or from −8 down.
Test [3] is described as follows: fission yeast growth modulation, primary screen, strain 972, OD600, 24 h, no modulator (AID 1090).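 Also: basal condition with compound alone and no growth modifier present; test concentration not given here.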 Conditions: S. pombe 972 growth, higher = more signal, called active from +8 up or from −8 down.
A short description of test [4]: S. cerevisiae growth modulation with rapamycin, primary screen, strain BY4716, OD600, 96 h (AID 1091). Also: test concentration not given here. The note with it: higher = more signal, called active from +8 up or from −8 down.
The target of test [5] is Torsin-1A-interacting protein 2 (Homo sapiens) (UniProt Q8NFQ8). In words: LULL1 binders on small-molecule microarray, primary screen, cell lysate, human LULL1 lysate, 635/667 nm fluorescence (AID 1092).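 Also: probe is lysate of COS7 cells overexpressing human LULL1; score merges per-feature 667 nm fluorescence with signal-to-noise.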 Conditions: hLULL1 lysate binding, 635 nm fluorescence, higher = more signal.
The nature of test [6]: E. coli growth modulation, two-sided OD650, primary screen, E. coli filamentation project, strain DRC41, 24 h (AID 1093).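 Also: MC1000 strain lacking acrAB efflux and sulA so SOS filamentation is blocked; test concentration not given here.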 Conditions: OD650, 24 h, higher = more signal, called active from +8 up or from −8 down.
Test [7] in a line: small-molecule microarray binders of probe aLefty2, primary screen, biochemical, biotinylated probe, 635/667 nm fluorescence (AID 1094).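 Also: score merges spot fluorescence near 667 nm with spot signal-to-noise ratio.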 Conditions: higher = more signal.
The subject of test [8] is Noggin (protein binding on small-molecule microarray). The experiment in a line: Noggin binders on small-molecule microarray, primary screen, biochemical, 635/667 nm fluorescence (AID 1095).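 Also: score merges 667 nm feature fluorescence with signal to noise over triplicate slides.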 Conditions: 635 nm fluorescence, higher = more signal.
In test [9] the target is Neurogenic locus notch homolog protein 3 (Homo sapiens) (UniProt Q9UM47). The experiment in a line: NOTCH3 binders on small-molecule microarray, primary screen, biochemical, 635/667 nm fluorescence (AID 1096). Conditions: NOTCH3 binding, 635 nm fluorescence, higher = more signal.
A short description of test [10]: small-molecule microarray binders of probe aEGFR, primary screen, biochemical, biotinylated probe, 635/667 nm fluorescence (AID 1097).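 Also: probe is a biotinylated anti-EGFR antibody binding compounds printed on slides; score combines fluorescence near 667 nm and signal to noise of each spot.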 Conditions: higher = more signal.
For test [11], the system named is Plasmodium falciparum Sir2 (PF13_0152, Sir2A). The experiment in a line: pfSir2 binders on small-molecule microarrays, primary screen, biochemical, small-molecule microarray, 635 nm fluorescence (AID 1098).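 Also: score merges spot fluorescence intensity with its signal-to-noise ratio.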 Conditions: small-molecule microarray binding, fluorescence 635 nm; higher = more signal.
Test [12] can be described thus: small-molecule microarray binders of probe aDKK1, primary screen, biochemical, biotinylated probe, 635/667 nm fluorescence (AID 1099).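 Also: score merges 667nm spot fluorescence with signal to noise across triplicate slides; reference of the scale not given here.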 Conditions: higher = more signal.
Test [13] is described as follows: small-molecule microarray binders of probe aCHRDL2, primary screen, biochemical, biotinylated probe, 635/667 nm fluorescence (AID 1100). The note with it: higher = more signal.
Test [14] in a line: splicing luciferase reporter signal modulators, primary screen, spliceosome inhibition project, cell-based, HEK293, splice +/- reporter (AID 1101).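 Also: HEK293 cells carrying a splicing-competent luciferase reporter gene; test concentration not given here.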 Conditions: luminescence, 24 h, higher = more signal, called active from +8 up or from −8 down.
The target of test [15] is Fibroblast growth factor 10 (Homo sapiens) (UniProt O15520). The experiment in a line: FGF10 binders on small-molecule microarrays, primary screen, biochemical, small-molecule microarray, 635 nm fluorescence (AID 1102). The note with it: FGF10 binding, fluorescence 635 nm, higher = more signal.
The test system of test [16] is glycogen synthase kinase-3 (GSK3A per assay name; protocol says GSK3B). The experiment in a line: GSK3 binders on small-molecule microarrays, primary screen, biochemical, small-molecule microarray, 635 nm fluorescence, GSK3A (AID 1103). Also: the record names both GSK3A and GSK3B. The note with it: small-molecule microarray binding, fluorescence 635 nm; higher = more signal.
Test [17] concerns the target Epidermal growth factor receptor (Homo sapiens) (UniProt P00533). The experiment in a line: EGFR binders on small-molecule microarrays, primary screen, biochemical, small-molecule microarray, 635 nm fluorescence (AID 1104).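 Also: score merges 667 nm emission intensity with spot signal to noise over triplicate slides.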 The note with it: EGFR binding, higher = more signal.
In test [18] the target is Follistatin-related protein 3 (Homo sapiens) (UniProt O95633). The experiment in a line: FSTL3 binders on small-molecule microarrays, primary screen, biochemical, small-molecule microarray, 635 nm fluorescence (AID 1105).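 Also: score merges emission near 667 nm and signal to noise per printed spot across three slides.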 The note with it: FSTL3 binding, higher = more signal.
The target of test [19] is Dickkopf-related protein 1 (Homo sapiens) (UniProt O94907). In words: DKK1 binders on small-molecule microarrays, primary screen, biochemical, small-molecule microarray, 635 nm fluorescence scan (AID 1106).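 Also: score merges emission near 667 nm with signal to noise over three replicate slides.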 The note with it: DKK1 binding, higher = more signal.
Test [20] deals with Inhibin beta A chain (activin A). In words: INHBA (activin A) binders on microarrays, primary screen, biochemical, small-molecule microarray, 635 nm fluorescence scan (AID 1107).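 Also: mouse activin A protein probed at 4.33 µg/mL on printed slides; score merges bound-protein fluorescence near 667 nm with spot signal-to-noise.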 The note with it: small-molecule microarray binding, higher = more signal.

Sequence of Follistatin-related protein 3 (Homo sapiens) (O95633 whole entry, looked up): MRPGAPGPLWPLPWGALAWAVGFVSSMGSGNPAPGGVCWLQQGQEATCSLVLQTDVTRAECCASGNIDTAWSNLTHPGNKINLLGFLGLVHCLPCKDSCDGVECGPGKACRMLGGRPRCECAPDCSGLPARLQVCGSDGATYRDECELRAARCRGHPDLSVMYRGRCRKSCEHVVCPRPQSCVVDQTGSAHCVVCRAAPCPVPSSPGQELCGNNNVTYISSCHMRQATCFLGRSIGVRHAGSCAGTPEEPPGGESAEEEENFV
Sequence of Epidermal growth factor receptor (Homo sapiens) (P00533 whole entry, looked up): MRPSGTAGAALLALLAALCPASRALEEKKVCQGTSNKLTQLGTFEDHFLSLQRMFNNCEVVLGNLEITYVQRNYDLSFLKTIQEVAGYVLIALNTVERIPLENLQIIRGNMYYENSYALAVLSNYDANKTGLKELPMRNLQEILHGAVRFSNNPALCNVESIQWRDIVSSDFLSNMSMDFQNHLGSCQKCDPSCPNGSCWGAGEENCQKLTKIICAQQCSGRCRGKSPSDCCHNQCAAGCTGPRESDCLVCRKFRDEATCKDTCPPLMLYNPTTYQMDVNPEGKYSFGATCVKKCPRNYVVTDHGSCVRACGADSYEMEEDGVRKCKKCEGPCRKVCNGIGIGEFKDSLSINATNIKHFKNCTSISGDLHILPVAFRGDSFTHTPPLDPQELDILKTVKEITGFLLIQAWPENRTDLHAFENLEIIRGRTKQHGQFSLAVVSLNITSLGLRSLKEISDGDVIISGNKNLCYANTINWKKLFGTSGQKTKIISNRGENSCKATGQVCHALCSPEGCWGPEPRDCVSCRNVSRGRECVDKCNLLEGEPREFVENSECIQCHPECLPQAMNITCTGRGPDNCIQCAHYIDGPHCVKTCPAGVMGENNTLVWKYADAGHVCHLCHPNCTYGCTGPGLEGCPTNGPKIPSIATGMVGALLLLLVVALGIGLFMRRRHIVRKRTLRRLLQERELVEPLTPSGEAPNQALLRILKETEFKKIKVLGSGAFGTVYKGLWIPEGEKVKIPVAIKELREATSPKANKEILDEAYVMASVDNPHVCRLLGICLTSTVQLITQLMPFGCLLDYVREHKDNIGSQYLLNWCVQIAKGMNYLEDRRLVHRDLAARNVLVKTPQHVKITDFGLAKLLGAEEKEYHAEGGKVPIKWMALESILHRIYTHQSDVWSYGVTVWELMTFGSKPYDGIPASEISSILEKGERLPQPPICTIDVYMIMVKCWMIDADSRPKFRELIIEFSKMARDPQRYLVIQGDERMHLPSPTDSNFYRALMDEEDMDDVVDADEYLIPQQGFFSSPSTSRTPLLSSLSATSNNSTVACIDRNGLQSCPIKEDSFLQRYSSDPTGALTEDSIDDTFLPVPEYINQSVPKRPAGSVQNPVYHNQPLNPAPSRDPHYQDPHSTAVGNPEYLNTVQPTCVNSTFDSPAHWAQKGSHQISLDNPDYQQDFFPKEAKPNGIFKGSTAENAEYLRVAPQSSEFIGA
Sequence of Torsin-1A-interacting protein 2 (Homo sapiens) (Q8NFQ8 whole entry, looked up): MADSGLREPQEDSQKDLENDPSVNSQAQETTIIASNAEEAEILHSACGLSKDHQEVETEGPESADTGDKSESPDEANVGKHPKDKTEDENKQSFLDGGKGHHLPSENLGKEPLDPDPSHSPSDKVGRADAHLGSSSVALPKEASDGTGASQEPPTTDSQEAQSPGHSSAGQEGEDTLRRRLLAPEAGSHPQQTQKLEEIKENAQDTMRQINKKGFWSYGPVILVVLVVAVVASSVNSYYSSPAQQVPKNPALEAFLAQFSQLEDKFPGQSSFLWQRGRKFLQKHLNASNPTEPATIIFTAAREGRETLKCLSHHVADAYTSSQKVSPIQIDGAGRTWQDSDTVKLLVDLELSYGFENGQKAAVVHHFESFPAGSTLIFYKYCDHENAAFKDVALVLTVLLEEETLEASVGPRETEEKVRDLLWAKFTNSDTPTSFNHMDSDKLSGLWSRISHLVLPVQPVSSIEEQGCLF
Sequence of Neurogenic locus notch homolog protein 3 (Homo sapiens) (Q9UM47 whole entry, looked up): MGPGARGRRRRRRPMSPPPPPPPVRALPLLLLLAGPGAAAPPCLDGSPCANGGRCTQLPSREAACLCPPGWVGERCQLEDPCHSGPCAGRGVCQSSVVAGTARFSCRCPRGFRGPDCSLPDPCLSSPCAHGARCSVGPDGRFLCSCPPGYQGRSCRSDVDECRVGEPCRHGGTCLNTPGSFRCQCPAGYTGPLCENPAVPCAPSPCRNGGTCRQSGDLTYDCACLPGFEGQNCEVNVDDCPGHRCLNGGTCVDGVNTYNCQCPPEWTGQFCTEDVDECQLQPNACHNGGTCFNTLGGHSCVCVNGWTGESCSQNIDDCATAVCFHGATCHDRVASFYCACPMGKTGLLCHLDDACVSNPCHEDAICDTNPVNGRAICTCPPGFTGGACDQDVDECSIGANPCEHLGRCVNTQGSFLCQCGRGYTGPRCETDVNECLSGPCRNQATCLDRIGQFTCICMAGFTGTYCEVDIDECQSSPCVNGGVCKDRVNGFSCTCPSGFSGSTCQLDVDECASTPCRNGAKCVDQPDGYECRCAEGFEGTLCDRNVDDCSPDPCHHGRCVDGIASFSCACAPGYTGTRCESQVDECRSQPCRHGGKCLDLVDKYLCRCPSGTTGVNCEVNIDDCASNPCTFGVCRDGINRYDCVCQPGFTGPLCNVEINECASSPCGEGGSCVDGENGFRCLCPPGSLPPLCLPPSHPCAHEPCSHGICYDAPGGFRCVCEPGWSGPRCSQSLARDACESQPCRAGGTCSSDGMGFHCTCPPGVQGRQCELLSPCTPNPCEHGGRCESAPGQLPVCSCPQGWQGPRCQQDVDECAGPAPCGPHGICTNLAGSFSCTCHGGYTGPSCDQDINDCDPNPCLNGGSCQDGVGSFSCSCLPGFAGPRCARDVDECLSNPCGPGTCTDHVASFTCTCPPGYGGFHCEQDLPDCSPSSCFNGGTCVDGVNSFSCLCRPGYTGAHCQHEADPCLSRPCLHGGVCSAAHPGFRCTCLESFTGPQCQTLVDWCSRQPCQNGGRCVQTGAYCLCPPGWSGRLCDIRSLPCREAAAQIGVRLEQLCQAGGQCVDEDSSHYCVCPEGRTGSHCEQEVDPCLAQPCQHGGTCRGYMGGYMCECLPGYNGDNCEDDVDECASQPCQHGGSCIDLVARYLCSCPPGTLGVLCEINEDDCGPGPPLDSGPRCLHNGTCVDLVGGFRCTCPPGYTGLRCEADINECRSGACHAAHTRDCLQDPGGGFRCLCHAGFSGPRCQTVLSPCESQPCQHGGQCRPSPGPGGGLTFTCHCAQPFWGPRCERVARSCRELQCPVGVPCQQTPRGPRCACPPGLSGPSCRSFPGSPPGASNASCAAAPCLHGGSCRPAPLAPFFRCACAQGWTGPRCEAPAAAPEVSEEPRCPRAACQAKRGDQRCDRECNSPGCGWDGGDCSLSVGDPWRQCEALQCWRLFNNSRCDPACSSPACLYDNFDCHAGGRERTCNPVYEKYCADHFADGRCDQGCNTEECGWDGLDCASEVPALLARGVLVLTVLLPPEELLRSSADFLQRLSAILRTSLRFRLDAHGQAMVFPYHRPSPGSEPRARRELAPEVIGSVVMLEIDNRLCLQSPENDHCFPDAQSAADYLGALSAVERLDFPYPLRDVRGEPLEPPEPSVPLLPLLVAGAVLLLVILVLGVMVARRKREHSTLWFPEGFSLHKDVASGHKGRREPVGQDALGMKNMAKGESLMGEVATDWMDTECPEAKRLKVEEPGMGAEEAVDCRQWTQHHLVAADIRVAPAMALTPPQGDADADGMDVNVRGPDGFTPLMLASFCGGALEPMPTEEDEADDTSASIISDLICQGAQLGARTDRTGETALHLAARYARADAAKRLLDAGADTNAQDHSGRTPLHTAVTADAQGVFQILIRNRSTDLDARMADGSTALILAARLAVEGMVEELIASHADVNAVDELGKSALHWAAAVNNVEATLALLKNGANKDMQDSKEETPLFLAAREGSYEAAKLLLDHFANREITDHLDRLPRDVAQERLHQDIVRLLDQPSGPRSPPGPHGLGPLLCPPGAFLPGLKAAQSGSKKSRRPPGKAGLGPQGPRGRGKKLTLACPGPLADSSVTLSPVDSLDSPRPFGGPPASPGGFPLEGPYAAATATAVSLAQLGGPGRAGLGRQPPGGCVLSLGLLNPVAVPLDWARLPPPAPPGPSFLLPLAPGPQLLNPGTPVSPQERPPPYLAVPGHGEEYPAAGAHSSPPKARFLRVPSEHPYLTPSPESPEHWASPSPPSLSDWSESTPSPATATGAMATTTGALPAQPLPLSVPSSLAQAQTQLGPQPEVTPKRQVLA
Sequence of Fibroblast growth factor 10 (Homo sapiens) (O15520 whole entry, looked up): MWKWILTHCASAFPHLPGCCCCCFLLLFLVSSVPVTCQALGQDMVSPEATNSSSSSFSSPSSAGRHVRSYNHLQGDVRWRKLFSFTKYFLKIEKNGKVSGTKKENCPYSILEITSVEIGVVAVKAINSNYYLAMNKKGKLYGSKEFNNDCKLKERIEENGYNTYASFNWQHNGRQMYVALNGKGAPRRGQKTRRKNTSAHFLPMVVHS
Sequence of Dickkopf-related protein 1 (Homo sapiens) (O94907 whole entry, looked up): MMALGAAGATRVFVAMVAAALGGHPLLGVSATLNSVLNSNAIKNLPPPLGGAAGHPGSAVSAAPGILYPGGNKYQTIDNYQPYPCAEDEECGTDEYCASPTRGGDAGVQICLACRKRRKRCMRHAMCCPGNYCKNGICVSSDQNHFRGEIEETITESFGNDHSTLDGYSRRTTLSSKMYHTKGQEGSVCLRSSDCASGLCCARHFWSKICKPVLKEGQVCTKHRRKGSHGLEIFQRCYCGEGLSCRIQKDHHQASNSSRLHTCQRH

For `CCOC(=O)C1=C[C@@H](c2ccccc2)N(S(=O)(=O)c2ccc(C)cc2)[C@H]1c1ccc(F)cc1`, the composite z-score was 1.56 in test [1]; 3.06 in test [5]; -0.0141 in test [7]; 0.512 in test [8]; 1.09 in [9]; 0.0624 in test [10]. In addition, the composite z-score was 0.873 in test [11]; 0.362 in [12]; 0.573 in test [13]; 0.635 in test [15]; 1.29 in [16]; 0.158 in test [17]. Also, the composite z-score is 1.04 in [18], 0.675 in test [19] and 0.589 in test [20]. Further, the z-score in test [2] was 0.575 (inactive); in [3], 2.18 (inactive); in test [4], 2.39 (inactive); in [6], -0.382 (inactive); in [14] it was -0.162 (inactive).
Regarding `CO[C@H]1COC(=O)[C@H](C)NC(=O)CC=C[C@@H](C)[C@H](NS(=O)(=O)c2ccc(C)cc2)COC(=O)[C@@H](OCc2ccccc2)C=C[C@@H]1C`, the composite z-score in test [1] was 0.229; in test [5] it was -0.569; in test [7], -0.316; in test [8] it was 0.801; in test [9], -0.439; in test [10], -0.168. The composite z-score is -0.189 in test [11]; -0.667 in test [12]; -0.97 in [13]; 0.0808 in test [15]; 0.258 in test [16]; 0.286 in test [17]. Also, the composite z-score in [18] stood at 0.512; in test [19], 1.37; in test [20] it was 0.51. Moreover, the z-score is 1.22 (inactive) in test [2]; 0.129 (inactive) in [3]; 2.1 (inactive) in [4]; 0.176 (inactive) in test [6]; -0.138 (inactive) in test [14].
Regarding `Cc1cc(C)c(C(O)C2C=CC3C(=O)N(C)C(=O)C3N2N2CCCCC2)c(C)c1` (stereo not given), the composite z-score in [1] worked out at 1.54; in test [5], 2.99; in test [7] it was 0.433; in test [8] it was 0.521; in test [9], 1.06; in [10], 0.301. The composite z-score in [11] was 1.38; in test [12] it was 0.261; in test [13], 1.2; in [15], 1.07; in test [16], 1.31; in [17] it was 0.641. The composite z-score in test [18] was determined as 1.35; in test [19], 0.384; in [20] it was 1.36. Moreover, the z-score in test [2] is -0.133 (inactive); in test [3], 1.08 (inactive); in test [4] it was -0.376 (inactive); in test [6], -0.587 (inactive); in test [14] it was 1.91 (inactive).
Regarding `CO[C@H]1COC(=O)[C@H](Cc2ccccc2)NC(=O)CC=C[C@@H](C)[C@H](OC)COC(=O)CC=C[C@@H]1C`, the composite z-score in test [1] is -0.141; in test [5], 0.239; in test [7], -0.152; in test [8], 0.344; in test [9], 0.717; in test [10] it was 0.0875. Moreover, the composite z-score in [11] was 0.143; in test [12], 0.077; in test [13], -0.473; in [15], 0.323; in test [16] it was 0.418; in test [17], 0.44. Also, the composite z-score in test [18] is 0.532; in test [19] it was 0.898; in [20] it was -0.405. Moreover, the z-score is -0.39 (inactive) in test [2]; -1.44 (inactive) in test [3]; -0.617 (inactive) in [4]; 0.296 (inactive) in test [6]; -0.875 (inactive) in test [14].
With `CCN1C(C)=C(C(=O)OC)[C@@H](c2ccccc2)N2C(=O)[C@](O)(C(=O)OC)[C@@H](c3ccccc3)C(C(=O)c3ccccc3)=C12`, the composite z-score in test [1] is 0.481; in test [5] it was 1.41; in [7], -0.132; in [8] it was 0.416; in [9] it was 0.685; in [10], 0.0255. The composite z-score in [11] was 0.689; in test [12] it was 0.0153; in test [13], -0.396; in [15] it was 0.436; in test [16], 0.779; in test [17] it was 0.385. The composite z-score in test [18] is 0.363; in [19], 0.812; in [20] it was -0.411. The z-score was -0.59 (inactive) in test [2]; -4.98 (inactive) in test [3]; -0.714 (inactive) in test [4]; 1.43 (inactive) in test [6]; -2.45 (inactive) in test [14].
